Bioassay records from PubChem.
Hits are enriched below; roughly 2.4% of the tested compounds scored in any of these assays.
eIF4H inh – inhibitors of RNA binding by human eIF4H | 0.94% of 290,000 active | inhibition, % at 35 µM | eIF4H fluorescence polarization binding assay;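 further: calls also rest on retests at 20 µM and on dose response follow-up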
PHOSPHO1 inh – PHOSPHO1 (human) inhibition | inhibition, % at 13.3 µM | AID 1565 | 1.1% of 290,000 active | recombinant PHOSPHO1, absorbance phosphatase assay; in the data active means inhibition above about 60%
Target sequence (Q8TCT1 whole entry, looked up): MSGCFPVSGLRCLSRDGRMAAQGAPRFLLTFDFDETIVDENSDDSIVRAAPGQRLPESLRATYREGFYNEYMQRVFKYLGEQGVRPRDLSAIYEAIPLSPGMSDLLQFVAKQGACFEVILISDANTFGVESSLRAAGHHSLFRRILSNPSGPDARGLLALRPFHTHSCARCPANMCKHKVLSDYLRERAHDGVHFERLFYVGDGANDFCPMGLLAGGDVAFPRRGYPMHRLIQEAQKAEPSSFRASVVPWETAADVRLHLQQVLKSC
PABP polyA inh – PABP-poly(A) binding inhibition | PABP-poly(A) RNA binding, fluorescence polarization | P11940 | 1% of 290,000 active | calls only at 35 µM;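 further: calls also rest on retests at 20 µM and on dose response follow-up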
HMGR II inh – inhibitors of class II HMG-CoA reductase from Enterococcus faecalis | purified E. faecalis HMGR, NADPH absorbance 340 nm kinetic | inhibition, % at 10 µM | 0.41% of 190,000 active;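 active means inhibition above a set limit, the median over all tested compounds plus 3 SD, cut at about 9.5% in these data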;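 further: enzyme runs in reverse so mevalonate oxidation gives rising NADPH absorbance; 0% = complete reaction with DMSO and 100% = background rate lacking mevalonate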
PABP1 MLLE inh – blocks PAM2 peptide binding to the PABP1 MLLE domain; P11940; GST-MLLE / FITC-PAM2 fluorescence polarization; inhibition, % at 20 µM; 0.36% of 360,000 active; AID 588489; in the data active means inhibition above about 35%, passing the limit was not always enough;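 further: plate controls were DMSO wells with GST-MLLE for no effect and wells lacking GST-MLLE protein for full effect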
Starred values were filed as active, the others as inactive; i = inactive; ? = inconclusive; . = no result shown; + = active, no number; ! = not confirmed by another sample. Unless noted, how the calls were made is not given here.

SMILES	eIF4H inh	PHOSPHO1 inh	PABP polyA inh	HMGR II inh	PABP1 MLLE inh
CCCSc1ccc([C@@H]2[C@@H]3C(=O)N(C)C(=O)[C@@H]3[C@]3(C(=O)OC)CCCN23)cc1OC	.	.	.	.	14.2
COc1ccc2ccc3ccc(OC)c(OC(C)=O)c3c2c1	.	.	.	.	11.1
Cc1ccccc1C(=O)N1CCN=C1SCc1ccc([N+](=O)[O-])cc1	3.3	68.5*	i	-3.2	13.3
O=C(CC1SC(=O)NC1=O)Oc1ccc(/C=N/NC(=O)c2ccccc2O)cc1 (stereo not given)	-0.7	10.6	i	.	28.5
Cc1ccccc1N=Cc1cccc(O)c1O	?	-2.6	i	4.8	-1.8
CCOC(=O)C1=C(C)Nc2ccc(C)cc2S1	3.8	32.3	i	0.0	50.1*
CC(C)C1Cc2c(C#N)c(N)n(C)c(=S)c2CO1 (stereo not given)	15.5	68.5*	i	0.8	-114.0
O=[N+]([O-])c1ccc(NN=C(Oc2ccccc2)c2ccc([N+](=O)[O-])cc2)cc1	.	.	.	.	-103.1
Cc1ccccc1C(=O)NNC(=S)NC(=O)c1ccc(Cl)cc1Cl	10.2	99.7*	i	-2.2	10.2
COc1ccc(OC)c(C2Nc3c(Cl)ccc(C(=O)O)c3C3C=CCC32)c1 (stereo not given)	71.4*	-20.3	i	2.5	18.7
CC1CN(Cc2ccccc2)c2ccccc2NC1=S (stereo not given)	17.4	-32.3	i	-3.6	15.3
COC(=O)CSC1=C(C#N)C(c2ccc(C)cc2)C2=C(CCCC2=O)N1 (stereo not given)	6.2	17.7	i	-9.3	-26.6
Cc1ncc([N+](=O)[O-])n1CC(C)O (stereo not given)	?	-8.2	+!	15.6*!	4.2
COc1cc(OC)cc(C(=O)NNC(=O)c2ccc3c(c2)OCCO3)c1	.	.	.	.	-0.2
C=CCn1c(CSc2ccccc2[N+](=O)[O-])n[nH]c1=S	84.0*	-28.9	+	.	-6.0
Cc1ccc(S(=O)(=O)NC(=S)NC2CCCCC2)cc1	-0.1	16.1	i	-2.2	46.6*
COc1ccc(N2Cc3cccc(C(=O)NC(C)CCc4ccco4)c3C2=O)cc1 (stereo not given)	88.2*	4.3	+	1.3	-19.1
Cc1nc2sc(C(c3ccco3)N3CC(C)OC(C)C3)c(O)n2n1 (stereo not given)	14.4	103.1*	i	-2.8	22.9
COc1ccc(Cl)cc1C(=O)NCC(=O)OCc1ccccc1	.	.	.	.	-1.1
CN(C)N=C1c2cc(S(=O)(=O)N3CCOCC3)ccc2-c2ccc(S(=O)(=O)N3CCOCC3)cc21	6.0	6.0	i	2.9	9.6
O=C(c1cccc2ccccc12)N1CCN=C1SCc1ccc([N+](=O)[O-])cc1	-6.8	-18.9	i	-2.7	26.9
CCOc1ccc(-c2nc3ccccc3c(=O)o2)cc1	-2.3	-19.7	i	12.5*	1.6
CCCCN(C(=S)NC(=O)c1ccccc1)c1c(N)n(Cc2ccccc2)c(=O)[nH]c1=O	1.3	-18.4	i	-3.4	37.4*
CN(C)C(=O)CSc1n[nH]c(=O)[nH]c1=O	-7.8	36.3	i	19.7*	-5.0
COc1cc(CNCCc2ccccc2)cc(Br)c1OCC(=O)Nc1ccccc1C	-3.0	66.2*	i	-6.2	-2.3
S=c1[nH]nc(-c2ccncc2)n1/N=C/C=C/c1ccco1	96.5*	51.4	+	0.1	-1.3
O=c1[nH]c(CN2CCc3ccccc32)nc2scc(-c3cccs3)c12	23.2	63.6*	i	2.1	-15.1
